# Data taken from PubChem BioAssay AID977607 (Broad Institute, 2014).
# Out of some 1,500 compounds screened, about 460 (31%) were called active. Inconclusive results (about 1%) are left out. The list is a sample of the results. Results with a measured potency or affinity are listed apart. A number with no mark means an inactive call.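 How the source made its calls: active means curve reaches 40% activation over neutral controls at an AC40 no higher than the top valid tested concentration; inconclusive means no clear call, values can overlap the other calls; inactive means signal moving opposite to the expected increase, and the rest.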
# Test: GLuc-reported insulin release enhancers, glucose-stimulated beta cells – cell-based, INS-1E, Gaussia luciferase, luminescence, cherry-pick, set 2, dose response (AID 977607);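 further: 0% = median of the plate neutral control wells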
# Conditions: INS-1E GLuc insulin secretion reporter, 2-3 h, active compounds read high; at 35 µM, 100% = signal doubled over neutral wells unless noted
row,Compound,max activation
1,CCCC(=O)Nc1ccc(N2CCN(S(C)(=O)=O)CC2)cc1,"-16% [at 11 µM, 100% = signal doubled over neutral wells]"
2,CCc1onc(C)c1C(=O)Nc1ccc(N2CCOCC2)cc1,"-20.7% [at 11 µM, 100% = signal doubled over neutral wells]"
3,CCn1c(C)nc2cc(S(=O)(=O)C(F)(F)F)ccc21,"-18% [at 0.135 µM, 100% = signal doubled over neutral wells]"
4,COC(=O)c1scc(C)c1NC(=O)CC1NCCNC1=O (configuration not stated),"-9.21% [at 0.0016 µM, 100% = signal doubled over neutral wells]"
5,O=C(O)c1ccc(S(=O)(=O)NCc2ccc3c(c2)OCO3)cc1,"-14.4% [at 0.42 µM, 100% = signal doubled over neutral wells]"
6,O=C(c1ccc2c(c1)OCO2)N1CCN(S(=O)(=O)c2ccccc2)CC1,"-16.9% [at 0.42 µM, 100% = signal doubled over neutral wells]"
7,COc1ccc(S(=O)(=O)N(C)c2ccc(C(=O)NCC3CCCO3)cc2)cc1OC (configuration not stated),"-7.27% [at 1.2 µM, 100% = signal doubled over neutral wells]"
8,CC(=O)c1cccc(Nc2ncnc3ccc(Br)cc23)c1,"-20.3% [at 0.0016 µM, 100% = signal doubled over neutral wells]"
9,COC(=O)COc1ccc(C)cc1-n1nc2ccccc2n1,22.5%
10,CCOc1cc(C(=O)N(C)CC(=O)Nc2cccc3ccccc23)ccc1OC,"18.1% [at 11 µM, 100% = signal doubled over neutral wells]"
11,COc1cccc(-c2nnn(CC(=O)O)n2)c1,-16%
12,CN(C)S(=O)(=O)c1cccc(-c2csc(N/N=C/c3ccco3)n2)c1,"-17.2% [at 3.8 µM, 100% = signal doubled over neutral wells]"
13,CCc1cccc(NC(=O)C2CCCN2S(=O)(=O)c2ccc3c(c2)n(C)c(=O)c(=O)n3C)c1 (configuration not stated),-17.8%
14,CCOc1cc(OCC)cc(C(=O)Nc2cccnc2)c1,"14.6% [at 1.2 µM, 100% = signal doubled over neutral wells]"
15,C=C1[C@@H](O)[C@H](CC(C)C)N(Cc2ccccc2Br)S1(=O)=O,-22.8%
16,COc1ccc(-n2c(-c3ccc(Cl)cc3)c[nH]c2=S)cc1,14.5%
17,CCCOc1ccc(/C=N/NC(=O)C(=O)Nc2ccccn2)cc1,19.6%
18,CC(C)CCC(O)(CCC(C)C)C(=O)NN1CCCCC1,"26.3% [at 0.015 µM, 100% = signal doubled over neutral wells]"
19,O=c1cc(Cl)[nH]c(=O)n1Cc1ccccc1,"-18% [at 0.135 µM, 100% = signal doubled over neutral wells]"

row,Compound,max activation
1,Cc1ccc(NC(=O)c2ccccc2-c2ccccc2C(=O)O)cc1C,"-15.4% [at 0.046 µM, 100% = signal doubled over neutral wells]"
2,Cc1cc(C(=O)Nc2cccc(O)c2)c(C)o1,"50.1% [at 0.135 µM, 100% = signal doubled over neutral wells]"
3,CCCn1nc(C(=O)NC2CCCC2)c2ccccc2c1=O,"14.9% [at 0.135 µM, 100% = signal doubled over neutral wells]"
4,CCCn1nc(C(=O)NC2CC2)c2ccccc2c1=O,"-11.7% [at 0.135 µM, 100% = signal doubled over neutral wells]"
5,CCNc1nc(C)nc2c1oc1ccccc12,"20.6% [at 11 µM, 100% = signal doubled over neutral wells]"
6,CC(C)Oc1cccc(C(=O)C2CCCN(C(=O)CCc3cnn(C)c3)C2)c1 (configuration not stated),"-16.9% [at 0.0016 µM, 100% = signal doubled over neutral wells]"
7,COCCn1c(=O)[nH]c2cc(C(=O)Nc3cc(OC)c(OC)c(OC)c3)ccc2c1=O,"-21.3% [at 11 µM, 100% = signal doubled over neutral wells]"
8,Cc1ccnc(NC(=O)Nc2ccc(Br)cc2Cl)c1,"-16.6% [at 0.0016 µM, 100% = signal doubled over neutral wells]"
9,COc1ccc(Cl)cc1C(=O)Nc1cccc(-c2ccc3nncn3n2)c1,"-16.9% [at 0.015 µM, 100% = signal doubled over neutral wells]"
10,CCCCCCc1cc2cc(C(=O)Nc3cccc(OC)c3)c(=O)oc2cc1O,"-54.3% [at 1.2 µM, 100% = signal doubled over neutral wells]"
11,COc1ccccc1C(OC(=O)c1cccs1)C(=O)NCC1CCCO1 (configuration not stated),"-15.4% [at 0.015 µM, 100% = signal doubled over neutral wells]"
12,Cc1cccc(C2N=C(N)Nc3nc4ccccc4n32)c1 (configuration not stated),"-24% [at 0.005 µM, 100% = signal doubled over neutral wells]"
13,O=C(Cc1c[nH]c2ccccc12)N[C@@H](Cc1c[nH]c2ccccc12)C(=O)O,"39.3% [at 0.135 µM, 100% = signal doubled over neutral wells]"
14,C=CCn1c(O)c(N=NC(=O)CNC(=O)c2ccco2)c2ccccc21,10.5%
15,O=C1NC(c2ccccc2)c2c(-c3ccccc3)n[nH]c21 (configuration not stated),"-9.3% [at 0.005 µM, 100% = signal doubled over neutral wells]"
16,O=c1[nH]nc(-c2cccs2)c2ccccc12,31.3%
17,CCCc1cc(=O)n2[nH]c(C)c(-c3ccc(Cl)cc3)c2n1,"24.5% [at 0.0016 µM, 100% = signal doubled over neutral wells]"
18,CCc1nnc(NC(=O)C(c2ccccc2)c2ccccc2)s1,-21.5%
19,O=C(Nc1ccccc1)Nc1nnc(-c2cccs2)s1,"-23.9% [at 11 µM, 100% = signal doubled over neutral wells]"

row,Compound,max activation
1,O=S(=O)(Nc1ncnc2sc3c(c12)CCC3)c1cc(F)ccc1F,"30.2% [at 0.135 µM, 100% = signal doubled over neutral wells]"
2,NC(=O)c1ccc2nc(-c3ccccc3)c(-c3ccccc3)nc2c1,28.4%
3,CCOC(=O)Cn1c(=O)n(Cc2ccccc2)c(=O)c2cccnc21,"-12.9% [at 0.0016 µM, 100% = signal doubled over neutral wells]"
4,O=C(O)CCCNC(=O)c1nn(Cc2ccccc2)c(=O)c2ccccc12,"-18.7% [at 0.0016 µM, 100% = signal doubled over neutral wells]"
5,c1ccc(Oc2ccccc2-c2cc(NCCc3cccnc3)n3nccc3n2)cc1,"-10.9% [at 0.046 µM, 100% = signal doubled over neutral wells]"
6,O=C(Nc1nnc(-c2ccc(Cl)cc2)o1)NC1CCCCC1,-20.9%
7,O=C(CCCC(=O)c1ccccc1)NCc1ccccc1,"35.8% [at 3.8 µM, 100% = signal doubled over neutral wells]"
8,NCCCNC(=S)NCCCN(Cc1ccc(Cl)cc1)c1ccc(Br)cn1,"-16.7% [at 0.005 µM, 100% = signal doubled over neutral wells]"
9,Cc1cccc(-c2cc3nc4c(c(N5CCCC(O)C5)n3n2)CCC4)c1 (configuration not stated),"36.7% [at 11 µM, 100% = signal doubled over neutral wells]"
10,Cn1c(=O)c2[nH]c(SCc3ccccn3)nc2n(C)c1=S,"-21.4% [at 11 µM, 100% = signal doubled over neutral wells]"
11,COc1ccc(C2=NOC(C(=O)NCc3ccccn3)C2)cc1OC (configuration not stated),31.6%
12,Fc1ccc(-c2csc3nnc(SCc4cccnc4)n23)cc1,18.4%
13,O=S1(=O)c2ccccc2OC(COCc2ccccc2)CN1C1CC1 (configuration not stated),-28.4%
14,CCN(CC)C(=O)c1ccccc1NS(=O)(=O)c1ccc(C)cc1,"-13.4% [at 0.0016 µM, 100% = signal doubled over neutral wells]"
15,Cn1c(N)c(C(c2ccccc2)c2c(N)n(C)c(=O)n(C)c2=O)c(=O)n(C)c1=O,"17.9% [at 0.005 µM, 100% = signal doubled over neutral wells]"
16,CC(C)c1ccc(NC2CCCN(C(=O)c3cccnc3)C2)cc1 (configuration not stated),"-13.8% [at 0.42 µM, 100% = signal doubled over neutral wells]"
17,CCOC(=O)c1nc(-c2ccccc2)oc1N(C)C,"-16.2% [at 1.2 µM, 100% = signal doubled over neutral wells]"
18,CCCc1nc(N)sc1C(=O)OCC,"-11.4% [at 1.2 µM, 100% = signal doubled over neutral wells]"
19,Nc1nc(SCc2nc3scc(-c4ccccc4)c3c(=O)[nH]2)n[nH]1,50.6%
